{
  "source": "PubChem BioAssay (NCI)",
  "note": "Compounds without any hit were thinned out: in the full panel of roughly 83,000, 20% have a hit.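 Single-concentration screen, 48 h exposure, 96-well plates. Endpoint: percent growth. Below 10 = active.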 Values without a mark were called inactive. Activity calls are given as the source filed them.",
  "data": [
    {"system": "OVCAR-3 ovarian", "assay": "NCI-60 one-dose screen, 48 h (100 = growth as untreated, 0 = no growth, -100 = all killed)", "conditions": "10 µM unless noted", "procedure": "Growth inhibition of the OVCAR-3 human tumor cell line is measured as a screen for anti-cancer activity. Cells are grown in 96 well plates and exposed to the test compound for 48 hours. Compounds are tested at a single concentration, which is 10^-5 M for most compounds. The reported endpoint is percent growth (GI% or GIPRCNT), where numbers from 0 - 100% represent growth inhibition, and numbers from -100% - 0 represent cell death. For example, a value of 40 represents 60% growth inhibition. A value of 0 means no net growth occurred over the course of the experiment. A value of -40 indicates 40% of cells at the beginning of the experiment died by the end of the experiment. A value of -100 means all cells are dead at the end of the experiment.\nNCI-60 Human Tumor Cell Lines Screen was performed using the standard one-dose NCI protocol, which is described in more detail at https://dtp.cancer.gov/discovery_development/nci-60/default.htm.\nCompounds with GIPRCNT values below 10 were considered active. Activity score was based on GIPRCNT using the following formula: […]\nScore is 0 for GIPRCNT values of 100 or above, 50 for GIPRCNT values of 0, and 100 for GIPRCNT values of -100.", "values": [
      {"smiles": "COc1ccc(Cc2nnc(Nc3nc4ccccc4s3)s2)cc1", "growth": "103%"},
      {"smiles": "OC(c1ccccc1)(c1ccccc1)c1ccccc1-c1ccccc1", "growth": "101%"},
      {"smiles": "O=C(CCC(=O)c1nc2ncccc2[nH]1)NN1C(=O)CSC1c1ccc(Cl)cc1", "note": "(stereo not given)", "growth": "98.7%"},
      {"smiles": "COc1cc(C2Cc3ncccc3-c3[nH]c(=O)c4cccnc4c32)cc(OC)c1OC", "note": "(stereo not given)", "growth": "-11.3% (active)"},
      {"smiles": "Cc1c(N2CN3C[C@H](C)N4CN(c5c(C)n(C)n(-c6ccccc6)c5=O)CN5C[C@@H](C)N(C2)C3C54)c(=O)n(-c2ccccc2)n1C", "note": "(stereo not given in full)", "growth": "100%"},
      {"smiles": "Clc1nn2c(Cn3cnc4c(NCc5ccccc5)ncnc43)nnc2c2ccccc12", "growth": "45.8%"},
      {"smiles": "O=C1/C=C/[C@@H](O)[C@@H]2C[C@@H](O)C[C@H]2/C=C/CCC[C@H](CCOCc2ccccc2)O1", "growth": "-45.8% (active)"},
      {"smiles": "COc1cc(OC)cc(C2C(C#N)=C(N)Oc3c2ccc2ccc(O)cc32)c1", "note": "(stereo not given)", "growth": "-16% (active)"},
      {"smiles": "N#Cc1c(NC(=O)c2cccs2)[n+]([O-])c2ccc(Cl)cc2[n+]1[O-]", "growth": "81.5%"},
      {"smiles": "CC(=O)N/C(=C1/OC(C(O)C(O)C(O)CO)CN1C)[P+](c1ccccc1)(c1ccccc1)c1ccccc1", "note": "(stereo not given)", "growth": "112%"},
      {"smiles": "NS(=O)(=O)c1ccc(N/C=C/C(=O)c2cc3ccccc3oc2=O)cc1", "growth": "101%"},
      {"smiles": "COc1ccc2c(c1)c(-c1nonc1-c1c[nH]c3ccc(Br)cc13)cn2C", "growth": "41.1%"},
      {"smiles": "CCCCCCCCCCCCCCCCCCOc1ccccc1CC(=O)NCC[N+]1(C)CCOCC1", "growth": "67.3%"},
      {"smiles": "C=C1C(=O)O[C@H]2[C@H]1CC/C(COC(=O)c1cc3cc(F)ccc3[nH]1)=C\\CC[C@@]1(C)O[C@@H]21", "growth": "-85.5% (active)"},
      {"smiles": "COCCCOc1cc(C[C@@H](C[C@H](N)[C@@H](O)C[C@H](C(=O)NCC(C)(C)C(N)=O)C(C)C)C(C)C)ccc1OC", "growth": "116%"},
      {"smiles": "CC1=C(C(=O)n2c3ccccc3c3ccccc32)C(c2cccc([N+](=O)[O-])c2)C(C(=O)n2c3ccccc3c3ccccc32)=C(C)N1", "growth": "100%"},
      {"smiles": "CCOc1ccc(NC(=O)c2cc(OC)c(OC)c(OC)c2)cc1", "growth": "-3.43% (active)"},
      {"smiles": "CO[C@H](C(=O)[C@@H](O)[C@@H](C)O)[C@@H]1Cc2cc3cc(O[C@H]4C[C@@H](O[C@H]5C[C@@H](O)[C@H](O)C(C)O5)[C@H](O)C(C)O4)c(C)c(O)c3c(O)c2C(=O)[C@H]1O[C@H]1C[C@@H](O[C@H]2C[C@@H](O[C@H]3C[C@@H](OC)[C@H](O)C(C)O3)[C@@H](O)C(C)O2)C(O)(O)C(C)O1", "note": "(stereo not given in full)", "growth": "9.32% (active)"},
      {"smiles": "C=CCOC(=O)C1=C(C)NC(=O)NC1c1c(Cl)n(C)c2ccccc12", "note": "(stereo not given)", "growth": "104%"},
      {"smiles": "CCOC(=O)c1ccc2c(c1)c1c(C)c3ccncc3c(C)c1n2C", "growth": "-20.4% (active)"},
      {"smiles": "CN(C)Cc1ccc(C(=O)Nc2ccc3ncnc(Nc4ccc(Oc5cccc(F)c5)c(Cl)c4)c3c2)cc1", "growth": "-24.2% (active)"},
      {"smiles": "CCCCN1C(=O)/C(=c2\\sc3n(c2=O)NC2C(N=3)N(CC)C(=O)N2CC)c2ccccc21", "note": "(stereo not given)", "growth": "0.018% (active)"},
      {"smiles": "Cn1c(=O)c2c(c3ccccc31)OC(N)=C(C#N)C21C(=O)c2ccccc2C1=O", "growth": "98.7%"},
      {"smiles": "COc1ccc(/C(C)=C(\\c2ccc(Cl)cc2)c2ccc(OCCN3CCCC3)cc2)cc1", "growth": "63.7%"},
      {"smiles": "C/C(=N\\Nc1nc(C)cs1)c1cc2ccccc2o1", "growth": "94.1%"},
      {"smiles": "CN1CCN(Cc2cc(NC(=O)c3cccc(C#Cc4cccc5[nH]nc(N)c45)c3)cc(C(F)(F)F)c2)CC1", "growth": "64.1%"},
      {"smiles": "Cn1cc(-c2nonc2-c2c[nH]c3ccc(F)cc23)c2cc(Br)ccc21", "growth": "60.3%"},
      {"smiles": "O=c1[nH]cnc2c1C(c1ccc(Br)cc1)c1sc3c(F)cccc3c1O2", "note": "(stereo not given)", "growth": "107%"},
      {"smiles": "CCCCCCCCn1ccc2cc(NC(=O)Cn3cc(CN4CCN(CC)CC4)nn3)ccc21", "growth": "66.8%"},
      {"smiles": "COc1ccc(-c2cc(C(=O)N3N=C(c4ccc(N)cc4)CC3c3ccccc3)c3ccccc3n2)cc1", "note": "(stereo not given)", "growth": "10.7%"},
      {"smiles": "CCN(CC)c1ccc(/C=N\\NC(=O)c2cccc(Nc3ccnc(C(F)(F)F)c3)c2)c(O)c1", "growth": "30.9%"},
      {"smiles": "CC(C)C[C@@H](C(=O)N[C@H](C(=O)OC1CCCC1)c1ccccc1)[C@H](O)C(=O)NO", "growth": "43.4%"},
      {"smiles": "Cc1ccc(C)c(-n2c(-c3ccc(Br)cc3)csc2=NC(=O)c2ccccc2F)c1", "growth": "75.5%"},
      {"smiles": "CN(Cc1cnc2nc(N)nc(N)c2n1)c1c(Cl)cc(C(=O)NC(CCC(=O)O)C(=O)O)cc1Cl", "note": "(stereo not given)", "growth": "48.1%"},
      {"smiles": "CC(C)CN1CC(C(=O)Nc2ccc3c(c2)-c2ccccc2C3)CC1=O", "note": "(stereo not given)", "growth": "75.6% [50 µM]"},
      {"smiles": "Cc1cc(N2CCCCC2)nc(N2CCN(CC(=O)Nc3ccc4c(ccn4Cc4ccccc4)c3)CC2)n1", "growth": "68.7%"},
      {"smiles": "COc1ccc(C2CC(c3ccc(Nc4nc(Nc5ccc(F)cc5)nc(Nc5ccc(F)cc5)n4)cc3)=NN2C(C)=O)cc1", "note": "(stereo not given)", "growth": "97.9%"},
      {"smiles": "COc1cc2nc(Nc3cccc(F)c3)nc(Nc3cc(C)[nH]n3)c2cc1OC", "growth": "-80.2% [20 µM] (active)"},
      {"smiles": "C=CCN=C(N)SCCCCCCSC(N)=NCC=C", "growth": "95.9%"},
      {"smiles": "O=C1Nc2ccccc2/C1=C/c1cn(C[C@@H](O)Cn2c3ccccc3c(=O)c3ccccc32)c2ccccc12", "growth": "73.5%"}
    ]}
  ]
}
